Assay results as given in PubChem BioAssay AID624305 (National Center for Advancing Translational Sciences (NCATS), 2012).
Records with an inconclusive call do not appear. Activity calls are given as the source filed them. Calls follow the shape of the dose curve; as a rule, active = well fitted activation curve with a large enough effect; inconclusive = small, poorly fitted or top-dose-only effect; inactive = no such curve, though single readings can be large or run the other way.

Assay: qHTS assay for re-activators of p53 using a Luc reporter: Hit Validation; also: nearly all actives have a fitted effect of over 75% in size; as to activation: 0% is about no effect
Settings: p53-responsive luciferase reporter cells, luminescence, H1299 line expressing heat-sensitive Ala138Val p53; series mostly up to 46.1 µM; activation: at the top concentration
Procedure, shortened: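 Hit confirmation with a 1:5 dilution series, at 37 deg C for 24 hrs, in H1299 cells co-expressing temperature-sensitive p53-A138V and p53-responsive luciferase. Nocodazole served as control; luminescence read after 10 min with detection reagent.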
Potency is read from the fitted curve at half-maximal effect.

Potency, active:
C/C(=N\NC(=O)c1cccc(Br)c1)c1ccccn1 9.2 µM
Fc1cccc2sc(Nc3nnc(-c4ccco4)o3)nc12 11.6 µM
CC(C)/C=C1\CC/C(=C\c2ccc(N(C)C)cc2)C1=O 2.91 µM
COc1ccc2nc(SCc3ccccc3)nc(C)c2c1 1.46 µM
O=C(NOCc1ccccc1)c1ccc(Cl)cc1 1.84 µM
O=C1CC(c2ccc3c(c2)OCCO3)Oc2ccc([N+](=O)[O-])cc21 (stereo not drawn) 2.59 µM
Cc1ccc(NC(=O)c2ccc(OC(=O)COc3ccc(Cl)c(C)c3)cc2)cc1 9.2 µM
Clc1ccc(-c2nnc(SCc3ccon3)o2)c(Cl)c1 0.366 µM
CCCSc1ccc2nc(-c3ccccc3)cn2c1 0.206 µM
CN(/N=C/c1ccc2c(c1)OCO2)c1ccccc1 14.6 µM
CC(=O)/C=C(\C)Nc1ccc(-c2cnc(-c3ccccc3)o2)cc1 2.59 µM
CN(C)/C=N/c1cnc(C(=O)c2ccc(Cl)cc2)n1C 2.59 µM
Cc1ccc2oc(-c3ccc(C)c(NC(=S)NC(=O)c4cccs4)c3)nc2c1 4.61 µM
O=C(CC1SC(N2CCCC2)=NC1=O)Nc1ccc(C(=O)Nc2ncccc2O)cc1 (stereo not drawn) 16.4 µM
Cc1cccc(C(=O)OCC(=O)N2CCCCCC2)c1O 5.17 µM

activation, inactive:
CCn1c(=O)c2ccccc2n(Cc2ccccc2C)c1=O -7.29%
O=[N+]([O-])c1cc(C(F)(F)F)ccc1NCCc1c[nH]c2ccccc12 5.73%
O=C(Nc1ccc(Cl)cc1C(F)(F)F)c1ccccc1 33.9%
O=C(Nc1ccc(Cl)cc1)Nc1nnc(SCc2ccccc2)s1 41.1%
O=C(CCc1nc(-c2ccccc2)no1)N1CCCC1 42.2%
COc1ccc(C2/C(=C(/O)c3ccc(C)cc3)C(=O)C(=O)N2CCCN2CCOCC2)cc1 (stereo not drawn) -17.2%
COCCn1c(SCC(=O)Nc2ccc(N3CCOCC3)cc2)nc2ccccc21 7.81%
O=C(/C=C/c1ccccc1)NC1CCSC1=O (stereo not drawn) 23.4% [at 9.22 µM]
Clc1cccc(N/N=C(\Cc2nc3ccccc3[nH]2)c2ccccc2)c1 20.3%
Nc1nonc1-n1nnc(C(=O)N/N=C/c2cc(Br)ccc2O)c1CSC1=NCCS1 -26.8% [at 9.22 µM]
COCCSc1nnc(NC(=O)CCS(=O)(=O)c2ccccc2)s1 -38.9% [at 9.22 µM]
CCOC(=O)N1CCN(S(=O)(=O)c2ccc(C(=O)NNc3nc4c(C)cc(C)cc4s3)cc2)CC1 -31.8%
O=C(N/N=C/c1sc(=O)[nH]c1-[n+]1ccc2ccccc2c1)c1ccccc1[O-] 5.73%
Cc1ccc(C(=O)Nc2nnc(SCC(=O)N3CCCc4ccccc43)s2)cc1 -3.65%
CCN(CC(=O)NCc1cccs1)c1ccc(S(=O)(=O)N2CCOCC2)cn1 -24.5%
Cc1cnc(C(=O)OCC(=O)c2csc(N3CCCCC3)n2)cn1 25%
Cc1nonc1NCn1nnc2ccccc21 7.94% [at 9.22 µM]
CCOc1ccc(/C=N/NC(=O)CN2CCSCC2)cc1 -1.56%
CCOC(=O)c1sc(NC(=S)NC(=O)c2ccco2)nc1C 27.6%
CNC(=S)N/N=C/c1cc(Br)cc(Br)c1O -9.38%
COCCn1c(C)cc(C(=O)COc2ccc(N(C)S(=O)(=O)c3ccc(C)cc3)cc2)c1C 17.2%
COc1ccc2cc3c(N)nn(C(=O)c4ccc(Cl)c([N+](=O)[O-])c4)c3nc2c1 -10.9%
COc1cccc(NC(=O)CSC2=C(C#N)C(c3ccco3)C3=C(CCCC3=O)N2)c1 (stereo not drawn) 8.33%
